# For some of these results: Entries with a potency or affinity are not part of this list.
# How the values were obtained:
# Set-up in all cases: scale not given: direction of the effect not stated beside the values
# [1] = biological target: Protein translocase subunit SecA (Escherichia coli (strain K12)) (UniProt P10408); assay: Assay to Identify E. coli SecA ATPase Inhibitors; assay type: functional; settings: 30 µM
# [2] = biological target: T1, Ubiquitin-activating enzyme e1, putative (Leishmania donovani (strain BPK282A1)) (UniProt E9BSI1); assay: Leishmania donovani Ubiquitin Activating Enzyme (LdE1); assay type: functional; settings: 30 µM
# T1 sequence (whole entry): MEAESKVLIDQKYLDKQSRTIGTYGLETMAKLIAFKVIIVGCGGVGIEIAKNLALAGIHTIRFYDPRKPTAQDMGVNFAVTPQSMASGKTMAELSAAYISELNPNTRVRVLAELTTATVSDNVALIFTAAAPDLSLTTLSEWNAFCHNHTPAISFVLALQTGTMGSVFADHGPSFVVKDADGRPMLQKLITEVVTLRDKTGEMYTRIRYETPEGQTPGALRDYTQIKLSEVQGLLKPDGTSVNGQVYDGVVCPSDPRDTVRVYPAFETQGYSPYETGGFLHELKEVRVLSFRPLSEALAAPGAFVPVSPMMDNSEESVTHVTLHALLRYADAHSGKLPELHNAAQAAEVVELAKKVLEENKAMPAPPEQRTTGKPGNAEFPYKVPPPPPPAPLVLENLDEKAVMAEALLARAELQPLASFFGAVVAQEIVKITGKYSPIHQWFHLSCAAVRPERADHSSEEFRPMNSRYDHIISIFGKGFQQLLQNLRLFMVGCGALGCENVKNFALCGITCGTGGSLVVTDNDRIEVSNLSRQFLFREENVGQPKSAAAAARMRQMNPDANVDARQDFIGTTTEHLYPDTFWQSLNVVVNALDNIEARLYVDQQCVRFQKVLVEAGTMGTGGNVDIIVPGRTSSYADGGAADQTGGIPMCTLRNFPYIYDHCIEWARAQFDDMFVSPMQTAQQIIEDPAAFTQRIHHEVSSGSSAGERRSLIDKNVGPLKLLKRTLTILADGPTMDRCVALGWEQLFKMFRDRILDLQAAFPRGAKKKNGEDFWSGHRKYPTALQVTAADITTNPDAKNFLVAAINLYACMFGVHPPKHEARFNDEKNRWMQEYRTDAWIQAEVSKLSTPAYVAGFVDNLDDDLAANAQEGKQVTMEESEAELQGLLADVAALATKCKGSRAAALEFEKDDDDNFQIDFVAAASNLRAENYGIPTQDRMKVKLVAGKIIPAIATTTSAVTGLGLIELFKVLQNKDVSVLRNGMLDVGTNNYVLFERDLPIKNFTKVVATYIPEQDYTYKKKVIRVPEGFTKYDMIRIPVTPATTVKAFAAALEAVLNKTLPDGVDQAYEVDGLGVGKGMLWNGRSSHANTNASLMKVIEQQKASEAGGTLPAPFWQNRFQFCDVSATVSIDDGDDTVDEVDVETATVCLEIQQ
# [3] = biological target: AMP-activated protein kinase, AMPK (Homo sapiens) (UniProt P54646+O43741+P54619+Q9UGJ0+Q9Y478+Q13131+Q9UGI9); assay: AMP-dependent Kinase enzyme assay. An in vitro enzyme assay that detects ADP turnover that is directly proportional to AMPK activity. This uses naive AMPK that is activated during the assay with MK-8722; assay type: functional; settings: 30 µM
# [4] = biological target: Sialic acid-binding Ig-like lectin 9 (Homo sapiens) (UniProt Q9Y336); assay: Hs-Siglec9 ALPHAscreen SOP 20170721; settings: 10 µM
# Sialic acid-binding Ig-like lectin 9 (Homo sapiens), sequence (Q9Y336 whole entry): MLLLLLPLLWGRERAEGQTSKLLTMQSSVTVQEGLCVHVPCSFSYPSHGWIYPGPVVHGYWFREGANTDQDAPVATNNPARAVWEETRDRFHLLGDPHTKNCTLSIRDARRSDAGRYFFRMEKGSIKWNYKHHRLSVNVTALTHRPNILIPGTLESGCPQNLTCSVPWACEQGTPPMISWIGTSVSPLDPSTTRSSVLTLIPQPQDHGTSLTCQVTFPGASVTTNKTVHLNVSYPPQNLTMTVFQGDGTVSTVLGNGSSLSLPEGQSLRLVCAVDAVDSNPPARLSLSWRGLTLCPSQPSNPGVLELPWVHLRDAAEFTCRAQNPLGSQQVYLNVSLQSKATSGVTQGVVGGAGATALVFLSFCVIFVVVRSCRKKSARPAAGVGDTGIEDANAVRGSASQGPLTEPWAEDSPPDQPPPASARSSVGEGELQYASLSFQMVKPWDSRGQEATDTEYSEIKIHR
# Trypanosoma cruzi = assay: Trypanosoma cruzi phosphomannomutase and mannose-1-phosphate guanylyltransferase assay; assay type: functional; settings: 10 µM
# [5] = biological target: T2, Arginase-2, mitochondrial (Homo sapiens) (UniProt P78540); assay: in vitro enzyme assay to detect the production of urea directly proportional to the activity of Arginase II; assay type: functional; settings: 33.3 µM; note: in the data most compounds retested in dose-response had high values
# T2 sequence (whole entry): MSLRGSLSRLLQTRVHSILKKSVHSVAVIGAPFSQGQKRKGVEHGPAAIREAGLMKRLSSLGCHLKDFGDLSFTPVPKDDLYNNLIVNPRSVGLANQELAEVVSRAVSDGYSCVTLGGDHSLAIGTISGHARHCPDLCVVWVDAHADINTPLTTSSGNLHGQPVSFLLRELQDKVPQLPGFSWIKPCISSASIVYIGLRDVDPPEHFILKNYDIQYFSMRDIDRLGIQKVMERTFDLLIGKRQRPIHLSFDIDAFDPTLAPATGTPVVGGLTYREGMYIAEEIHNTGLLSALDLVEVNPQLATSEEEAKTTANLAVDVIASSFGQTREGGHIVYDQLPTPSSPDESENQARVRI
# [6] = biological target: T3, Proteasome subunit beta (Trypanosoma cruzi) (UniProt O96673); assay: Trypanosoma cruzi proteasome chymotrypsin-like activity (TcProtChymo) assay.; note: in the data most compounds retested in dose-response had high values; assay type: functional; settings: 9.37 µM
# T3 sequence (whole entry): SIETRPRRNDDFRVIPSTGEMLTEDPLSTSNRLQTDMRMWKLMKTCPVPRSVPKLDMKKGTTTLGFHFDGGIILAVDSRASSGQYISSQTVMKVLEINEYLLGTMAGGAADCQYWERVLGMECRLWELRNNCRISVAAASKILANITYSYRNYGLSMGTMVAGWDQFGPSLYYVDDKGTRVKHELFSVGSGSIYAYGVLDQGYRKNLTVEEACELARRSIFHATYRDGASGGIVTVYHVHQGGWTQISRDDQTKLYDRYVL
# Homo sapiens = organism: Homo sapiens; assay: To identify inhibition of the IFN signalling (Jak-Stat) pathway via expression of an eGFP reporter gene under the control of an IFN-stimulated response element (ISRE) containing MxA promoter.; assay type: functional; settings: 30 µM
# [7] = biological target: T4, Tyrosyl-tRNA synthetase, putative (Trypanosoma cruzi (strain CL Brener)) (UniProt Q4DSP6); assay: Trypanosoma cruzi tyrosyl tRNA synthetase (TcYRS) _High Tyrosine SOP; assay type: functional; settings: 30 µM; note: in the data most compounds retested in dose-response had high values
# T4 sequence (whole entry): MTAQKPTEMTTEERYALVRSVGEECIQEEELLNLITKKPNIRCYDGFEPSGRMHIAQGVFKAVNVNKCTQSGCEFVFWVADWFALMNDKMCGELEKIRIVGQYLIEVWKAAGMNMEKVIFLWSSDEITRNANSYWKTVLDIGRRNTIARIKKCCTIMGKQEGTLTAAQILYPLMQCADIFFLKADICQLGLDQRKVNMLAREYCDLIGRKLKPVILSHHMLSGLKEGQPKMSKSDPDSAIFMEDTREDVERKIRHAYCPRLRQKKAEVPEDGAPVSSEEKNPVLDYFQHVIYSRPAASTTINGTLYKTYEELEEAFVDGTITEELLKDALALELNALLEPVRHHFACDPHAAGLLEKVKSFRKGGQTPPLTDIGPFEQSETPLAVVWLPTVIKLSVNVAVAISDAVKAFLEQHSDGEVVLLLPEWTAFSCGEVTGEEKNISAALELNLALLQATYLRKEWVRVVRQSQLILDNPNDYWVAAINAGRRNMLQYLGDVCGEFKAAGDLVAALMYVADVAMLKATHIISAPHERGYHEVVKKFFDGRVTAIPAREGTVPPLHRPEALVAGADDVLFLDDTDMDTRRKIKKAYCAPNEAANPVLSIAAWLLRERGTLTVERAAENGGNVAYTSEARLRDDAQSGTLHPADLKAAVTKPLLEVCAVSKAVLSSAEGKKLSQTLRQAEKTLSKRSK
# [8] = biological target: T4, Tyrosyl-tRNA synthetase, putative (Trypanosoma cruzi (strain CL Brener)); assay: Trypanosoma cruzi tyrosyl tRNA synthetase (TcYRS) SOP; assay type: functional; settings: 30 µM
# [9] = biological target: Chromo domain-containing protein 1 (Saccharomyces cerevisiae (strain ATCC 204508 / S288c) (Baker's yeast)) (UniProt P32657); assay: ScCHD-1 Enzyme Inhibition Assay; assay type: functional; settings: 30 µM; note: in the data most compounds retested in dose-response had high values
# Chromo domain-containing protein 1 (Saccharomyces cerevisiae (strain ATCC 204508 / S288c) (Baker's yeast)), sequence (P32657 whole entry, the tested form may be a part): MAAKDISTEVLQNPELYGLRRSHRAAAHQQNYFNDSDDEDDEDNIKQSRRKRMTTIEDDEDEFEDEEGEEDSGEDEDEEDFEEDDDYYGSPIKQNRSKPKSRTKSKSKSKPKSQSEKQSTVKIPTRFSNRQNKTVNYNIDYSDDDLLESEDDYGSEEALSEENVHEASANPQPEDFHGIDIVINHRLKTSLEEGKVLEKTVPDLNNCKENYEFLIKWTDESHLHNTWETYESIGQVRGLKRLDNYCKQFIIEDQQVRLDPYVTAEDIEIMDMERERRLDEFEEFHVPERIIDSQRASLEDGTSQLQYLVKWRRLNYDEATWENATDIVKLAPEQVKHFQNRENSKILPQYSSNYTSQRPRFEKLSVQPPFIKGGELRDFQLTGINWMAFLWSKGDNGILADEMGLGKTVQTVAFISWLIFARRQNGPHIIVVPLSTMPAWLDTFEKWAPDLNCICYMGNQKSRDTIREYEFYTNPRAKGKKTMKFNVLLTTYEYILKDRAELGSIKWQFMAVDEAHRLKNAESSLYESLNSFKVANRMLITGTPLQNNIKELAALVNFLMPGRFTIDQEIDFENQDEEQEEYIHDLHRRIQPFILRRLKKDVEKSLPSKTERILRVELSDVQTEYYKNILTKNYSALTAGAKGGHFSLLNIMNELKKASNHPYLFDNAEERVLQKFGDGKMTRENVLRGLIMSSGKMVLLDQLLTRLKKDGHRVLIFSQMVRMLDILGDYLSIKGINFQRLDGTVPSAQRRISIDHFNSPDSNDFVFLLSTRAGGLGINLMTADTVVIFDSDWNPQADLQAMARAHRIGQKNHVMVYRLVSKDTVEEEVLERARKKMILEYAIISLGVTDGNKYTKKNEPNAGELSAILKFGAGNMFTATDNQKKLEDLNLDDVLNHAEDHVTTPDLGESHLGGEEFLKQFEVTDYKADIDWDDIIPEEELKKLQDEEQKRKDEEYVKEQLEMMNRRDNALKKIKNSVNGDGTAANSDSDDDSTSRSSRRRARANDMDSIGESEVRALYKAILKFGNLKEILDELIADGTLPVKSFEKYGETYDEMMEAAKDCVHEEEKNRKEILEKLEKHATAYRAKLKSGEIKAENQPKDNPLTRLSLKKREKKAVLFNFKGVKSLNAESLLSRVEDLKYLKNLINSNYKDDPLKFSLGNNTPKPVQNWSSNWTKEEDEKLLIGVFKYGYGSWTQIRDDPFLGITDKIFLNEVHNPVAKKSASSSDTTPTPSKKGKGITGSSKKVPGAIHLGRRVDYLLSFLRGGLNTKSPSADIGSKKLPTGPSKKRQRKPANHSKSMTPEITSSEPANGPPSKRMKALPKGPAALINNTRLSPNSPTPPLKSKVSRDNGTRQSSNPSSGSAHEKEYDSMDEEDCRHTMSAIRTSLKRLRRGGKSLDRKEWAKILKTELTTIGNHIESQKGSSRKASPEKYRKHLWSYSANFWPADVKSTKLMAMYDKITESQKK
# Protein translocase subunit SecA (Escherichia coli (strain K12)), sequence (P10408 whole entry): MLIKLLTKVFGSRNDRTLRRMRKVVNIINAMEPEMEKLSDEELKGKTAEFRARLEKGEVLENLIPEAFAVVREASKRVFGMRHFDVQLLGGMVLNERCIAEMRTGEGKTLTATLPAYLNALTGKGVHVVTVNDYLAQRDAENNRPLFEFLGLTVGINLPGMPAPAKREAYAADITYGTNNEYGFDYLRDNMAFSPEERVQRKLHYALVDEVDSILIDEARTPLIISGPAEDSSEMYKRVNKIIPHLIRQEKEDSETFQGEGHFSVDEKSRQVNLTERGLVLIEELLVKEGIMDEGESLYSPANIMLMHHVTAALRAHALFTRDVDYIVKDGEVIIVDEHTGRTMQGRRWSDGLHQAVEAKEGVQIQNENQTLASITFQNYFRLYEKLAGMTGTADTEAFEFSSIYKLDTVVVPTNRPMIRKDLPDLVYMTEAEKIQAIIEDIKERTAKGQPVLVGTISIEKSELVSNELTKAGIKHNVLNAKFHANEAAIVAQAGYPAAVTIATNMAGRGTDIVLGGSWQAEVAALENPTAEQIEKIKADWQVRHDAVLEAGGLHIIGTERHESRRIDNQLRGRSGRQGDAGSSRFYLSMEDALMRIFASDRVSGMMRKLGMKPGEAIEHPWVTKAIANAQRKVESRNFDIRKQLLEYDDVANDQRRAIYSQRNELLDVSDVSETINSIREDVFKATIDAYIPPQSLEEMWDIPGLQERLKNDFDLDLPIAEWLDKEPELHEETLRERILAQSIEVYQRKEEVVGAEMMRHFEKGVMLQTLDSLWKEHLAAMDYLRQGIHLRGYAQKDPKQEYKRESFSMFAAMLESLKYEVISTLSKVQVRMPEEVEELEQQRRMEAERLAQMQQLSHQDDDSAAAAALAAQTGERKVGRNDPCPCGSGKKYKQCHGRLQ
SMILES,Percent Effect [1],Percent Effect [2],Percent Effect [3],Percent Effect [4],Percent Effect (Trypanosoma cruzi),Percent Effect [5],Percent Effect [6],Percent Effect (Homo sapiens),Percent Effect [7],Percent Effect [8],Percent Effect [9]
CCN(CC)CC1CN(CCc2ccccc2)Cc2nccn2C1 (stereo not given),-3.63%,-2.74%,1.1%,4.51%,3.77%,-1.6%,1.28%,2.5%,7.29%,8.64%,-0.569%
COc1ccc(CN(C)CC2(O)CCN(C(=O)c3cccn3C)C2)cc1 (stereo not given),-9.44%,-1.35%,5.12%,2.88%,-1.78%,-7.19%,-1.87%,11.8%,-2.15%,-3.9%,-10.2%
CCc1nc(CN2CCCN(c3nc4ccccc4o3)CC2)no1,7.05%,13%,-1.96%,2.65%,-9.14%,-13.8%,12.2%,23.6%,4.3%,8.64%,-0.262%
CC(=O)N1CCCC1C(=O)NCCOc1cc(C)cc(C)c1 (stereo not given),-7.33%,7.79%,-4.76%,10.6%,3.37%,-5.34%,-7.43%,-4.36%,6.8%,12.2%,-4.02%
CNc1nc(CNC(=O)Nc2ccccc2-c2noc(C)n2)cs1,-1.81%,-2.63%,-2.79%,-0.349%,-3.19%,-1.92%,3.01%,17.1%,1.47%,-4.88%,-4.83%

# From ChEMBL document CHEMBL3988442, “University of Dundee, Small-Polar-MMV Screening Library” (2021)
